HP1b binding inh: inhibitors of HP1-beta chromodomain binding to methylated histone tails | 0.56% of 390,000 active | Potency, µM (series often up to 114 µM), most hits filed as inhibitors | P83916 | AID 540317 | AlphaScreen HP1-beta / biotin-H3K9me3 peptide binding; also: nearly all actives have a fitted effect of over 70% in size
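HP1-beta protein (50 nM final) preincubated 30 min at room temperature with biotinylated H3(1-18)K9me3 peptide (50 nM) in PBS pH 7.4, 0.01% Tween-20, then compound added for 30 min. AlphaScreen streptavidin donor/nickel chelate acceptor beads (10 ug/mL final), 30 min dark, luminescence read.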
BAZ2B block: BAZ2B (human) inhibition. Potency, µM (series often up to 114 µM), actives largely listed as inhibitors. 4.4% of 360,000 active. Q9UIF8. AlphaScreen BAZ2B-H3K14Ac peptide displacement. AID 504333; also: nearly all actives have a fitted effect of over 60% in size
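In this displacement format the biotinylated H3(5-23) peptide acetylated at Lys14 serves as ligand at 50 nM, with BAZ2B at 50 nM in PBS pH 7.4 containing 0.01% Tween-20. Donor and acceptor beads are 10 ug/mL final.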
TDP1 block: blocks human tyrosyl-DNA phosphodiesterase 1; Q9NUW8; 0.28% of 350,000 active; recombinant TDP1, AlphaScreen DNA substrate cleavage; Potency, µM (highest dose often 130 µM), hits mostly inhibitors; AID 485290; also: nearly all actives have a fitted effect of over 40% in size
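Compounds were preincubated with Tdp1 (1 nM final) for 15 min at room temperature before substrate (15 nM final) started a 5 min reaction; beads (10 ug/ml final) were then added for 10 min before AlphaScreen detection.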
JMJD2A Tudor: JMJD2A Tudor domain (human) inhibition; O75164; AlphaScreen JMJD2A-Tudor / H3K4me3 peptide binding; Potency, µM (top dose mostly 114 µM), actives largely listed as inhibitors; 4.4% of 390,000 active; also: nearly all actives have a fitted effect of over 50% in size
G9a inh: G9a (human) methyltransferase inhibition | Q96KQ7 | G9a H3K9 monomethylation, AlphaScreen, 2 h | Potency, µM (highest dose often 102 µM), usual class: inhibitors | 8.8% of 350,000 active | AID 504332; also: nearly all actives have a fitted effect of over 75% in size
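Compounds were preincubated with 20 nM G9a for 15 min, after which biotinylated H3K9 peptide (500 nM) and SAM (20 uM) started a 2 h room-temperature reaction. Monomethylated product was quantified by antibody-based AlphaScreen chemiluminescence.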
Sfp PPTase inh: inhibitors of Bacillus subtilis Sfp phosphopantetheinyl transferase; Q9F4F7; Biochemical Sfp PPTase activity, qHTS; 3.5% of 310,000 active; Potency, µM, hits mostly inhibitors; AID 1490;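 also: the enzyme is Sfp with the accession as filed and its product quenches rhodamine fluorescence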
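Buffer: 50 mM Hepes-Na pH 7.6, 10 mM MgCl2, 0.01% Nonidet P-40, 0.01% BSA. Enzyme 15 nM, pre-exposed to compound 15 min; substrates then added and fluorescence change tracked over 30 min.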
Each line names hits and unclear results; the compound was inactive in the other large screens; ! = not confirmed by another sample. A selection: hits, their analogues and other compounds. The true share with any hit is near 12%. Calls follow the shape of the dose curve; as a rule, active = well fitted curve in the direction sought with a large enough effect; inconclusive = small, poorly fitted or top-dose-only effect, or another doubt; inactive = no such curve, though single readings can be large; an effect the other way counts as inactive or inconclusive.

Cc1n[nH]c(=S)n1Cc1ccccc1	JMJD2A Tudor inconclusive, G9a inh 35µM (no result: TDP1 block)
CCC1(c2ccc(F)cc2)NC(=O)N(CC(=O)Nc2ccc(C(N)=O)cc2)C1=O (stereo not given)	none
COc1ccc(C2=NN(C(=O)CN3CCCCC3)C(c3ccc(C)cc3)C2)cc1 (stereo not given)	none
COc1ccc(CCNC(=O)c2ccc3c(c2)N(Cc2ccc(Cl)cc2)C(=O)c2ccccc2S3)cc1OC	none (no result: Sfp PPTase inh)
CCOc1ccc(-c2cn3c(n2)sc2cc(C(=O)NCCCN4CCCCCC4)ccc23)cc1	none (no result: Sfp PPTase inh)
O=C1Nc2cc(C(=O)NCCN3CCCCCC3)ccc2S/C1=C\c1ccccc1	BAZ2B block inconclusive, JMJD2A Tudor inconclusive, G9a inh 44.7µM, Sfp PPTase inh 39.8µM
Cc1oc2ccc(O)c(CN3CCCCC3C)c2c1C(=O)Nc1ccccc1 (stereo not given)	none (no result: Sfp PPTase inh)
Clc1ccc(Cn2ccc3ccccc32)cn1	none
O=C(CN1CCN(c2ccc(Cl)cc2)CC1)NCc1ccccc1	none
COc1ccc(-n2c(-c3ccc(Cl)cc3)c[nH]c2=S)cc1	BAZ2B block inconclusive, G9a inh inconclusive, Sfp PPTase inh 56µM (no result: TDP1 block)
O=C(Nc1ccc(Cl)cc1)c1ccc(-n2cnnc2)cc1	none (no result: Sfp PPTase inh)
CN1CCc2c(sc3c2C(=O)NC(c2ccccn2)N3)C1 (stereo not given)	BAZ2B block 45µM, JMJD2A Tudor 20µM, G9a inh 25µM, Sfp PPTase inh 16µM
CC(C)(C)C(=O)NNC(=O)c1cc(C(C)(C)C)nn1Cc1ccccc1	none
COc1ccc(NC2CCCN(C(=O)CSc3ccncc3)C2)cc1 (stereo not given)	BAZ2B block 50µM, G9a inh 40µM, Sfp PPTase inh inconclusive
CCCN(CCC)c1cc(Cl)nc(N)n1	none
CC(C)C(=O)NC(c1ccccc1)c1cc([N+](=O)[O-])c2cccnc2c1O (stereo not given)	BAZ2B block 5.6µM, JMJD2A Tudor inconclusive, G9a inh inconclusive
Cn1c(=O)c2ccccc2n(CC(=O)NCCC2=CCCCC2)c1=O	G9a inh 28.2µM
Cc1ccc2nc(SCC(=O)c3c(N)n(C)c(=O)n(C)c3=O)[nH]c2c1	BAZ2B block inconclusive, G9a inh 0.89µM
CCNC(=S)Nc1ccc(C)c(S(=O)(=O)Nc2ccccc2OC)c1	none (no result: TDP1 block, G9a inh)
Cc1ccc2nc(N3CCC(C(=O)N4CCN(c5cccc(Cl)c5)CC4)CC3)[nH]c2c1	BAZ2B block 70.8µM, JMJD2A Tudor 56.2µM (no result: Sfp PPTase inh)
O=C1c2ccccc2N2C(=O)c3ccccc3C2N1Cc1ccco1 (stereo not given)	BAZ2B block inconclusive, G9a inh inconclusive, Sfp PPTase inh 50µM
CCC(C)(C)c1ccc(OCCCC[n+]2cccc(C)c2)c(C(C)(C)CC)c1	G9a inh inconclusive, Sfp PPTase inh 32µM
O=c1cc(-c2ccc(O)c(O)c2)oc2cc(O)c([C@@H]3O[C@H](CO)[C@@H](O)[C@H](O)[C@H]3O)c(O)c12	JMJD2A Tudor 32µM!, Sfp PPTase inh inconclusive (no result: BAZ2B block, G9a inh)
COc1ccc(S(=O)(=O)N(C)C[C@H]2Oc3ccc(NC(=O)C4CC4)cc3C(=O)N([C@H](C)CO)C[C@@H]2C)cc1	JMJD2A Tudor inconclusive (no result: BAZ2B block, G9a inh, Sfp PPTase inh)
C/C(N)=C(/C#N)C(=O)CSc1nc2ccc(C)cc2[nH]1	G9a inh 16µM
CCOC(=O)c1scc(-c2ccc(C)cc2)c1S(=O)(=O)Nc1cc(OC)ccc1OC	BAZ2B block inconclusive, JMJD2A Tudor inconclusive, G9a inh inconclusive (no result: Sfp PPTase inh)
c1ccc(-c2nc3ccccn3c2NC2CCCC2)nc1	BAZ2B block 50.1µM, JMJD2A Tudor inconclusive, Sfp PPTase inh 10µM
O=C(O)CC1S/C(=N/N=C/c2ccccn2)NC1=O (stereo not given)	BAZ2B block 44.7µM, JMJD2A Tudor 79.4µM
O=C(c1cccc(Cl)c1)c1nn(-c2ccccc2)c(=O)cc1C(F)(F)F	none
CC(/C=N/NC(=S)Nc1cccc(S(=O)(=O)N(C)C)c1)c1ccccc1 (stereo not given)	JMJD2A Tudor 20µM, G9a inh 8.9µM, Sfp PPTase inh 89µM
CCOc1ccc(Br)cc1C1C(C(=O)OC)=C(C)NC2=C1C(=O)c1ccccc12 (stereo not given)	HP1b binding inh inconclusive, BAZ2B block 22µM, JMJD2A Tudor 25µM, G9a inh inconclusive (no result: TDP1 block, Sfp PPTase inh)
O=C1/C(=C/c2ccccc2)CCCc2ccccc21	JMJD2A Tudor 100µM
COc1ccc(C(=O)N/N=C/c2cc(Br)ccc2O)cc1OC	HP1b binding inh inconclusive (no result: TDP1 block, G9a inh)
COc1ccc2ccc3c(c2c1)N=C[C@]1(O3)N(C)c2ccccc2C1(C)C	HP1b binding inh inconclusive, BAZ2B block 50.1µM, Sfp PPTase inh 50.1µM
CCOC(=O)C1CCCCN1Cc1ccccc1C(F)(F)F (stereo not given)	HP1b binding inh inconclusive, JMJD2A Tudor 4.5µM, Sfp PPTase inh inconclusive
O=C(O)CNS(=O)(=O)c1ccc2c(c1)C(=O)c1cc(S(=O)(=O)NCC(=O)O)ccc1-2	G9a inh 45µM
COc1ccc(C(c2nnnn2Cc2cccs2)N2CCN(c3ccc(F)cc3)CC2)cc1OC (stereo not given)	HP1b binding inh inconclusive, BAZ2B block inconclusive, JMJD2A Tudor 45µM, G9a inh inconclusive
NS(=O)(=O)c1cccc(NC(=O)c2cc(-c3cccs3)nc3ccccc23)c1	G9a inh 44.7µM
CCCC1Cc2c(sc3ncnc(N)c23)CO1 (stereo not given)	G9a inh 45µM
COc1ccccc1NC(=O)Nc1nc(CC(=O)Nc2ccc(F)c(F)c2)cs1	none (no result: Sfp PPTase inh)
COC(=O)c1ccc(Cl)cc1NC(=O)N1CC(C)Oc2ccccc21 (stereo not given)	BAZ2B block inconclusive (no result: Sfp PPTase inh)
CC(=O)N1C2(C=CC1(C)C(=O)NCc1ccc(C)o1)CCCCC2 (stereo not given)	Sfp PPTase inh inconclusive (no result: HP1b binding inh, BAZ2B block, JMJD2A Tudor, G9a inh)

Source: PubChem BioAssay (National Center for Advancing Translational Sciences (NCATS))
